Screening data (PubChem)
This is a sample that favours compounds with a hit; in the whole collection about 19% have one here.
DT40 TDP1 no CPT: qHTS for Inhibitors of human tyrosyl-DNA phosphodiesterase 1 (TDP1): qHTS in cells in absence of CPT. DT40 Tdp1-/- hTDP1 cells, no CPT, ATP luminescence, 48 h. Potency, µM (series often up to 46.2 µM), inactives show at the highest dose activity change, negative = growth inhibition, hits mostly inhibitors. 420,000 compounds, 15% hits; also: potency is read from the fitted curve at half-maximal effect; nearly all actives have a fitted effect of over 55% in size
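A cellular qHTS used chicken DT40 cells lacking endogenous Tdp1 but carrying stably transfected human TDP1. Compounds were applied without camptothecin, and cell growth kinetics were judged by ATP-dependent luminescence after ≥48 hr.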
IL-1B inflam inh: qHTS for Inhibitors of Inflammasome Signaling: IL-1-beta AlphaLISA Primary Screen | THP-1 LPS/ATP IL-1B secretion, AlphaLISA, 16 h; hits give low values | activity change, % at 57.5 µM | 360,000 compounds, 4.7% hits | AID 743279, 2014; in the data active = activity change below about -50%; inconclusive = mostly about -30% to -49%
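Secreted IL-1B measured by AlphaLISA bead assay after 16 h compound exposure of THP-1 cells; compounds (final up to 57.5 uM) added 1 h before LPS (250 ng/mL) and ATP (1.25 mM) stimulation; lower signal means less secretion.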
HT1080 IDH1KD tx: qHTS for induction of synthetic lethality in tumor cells producing 2HG: qHTS for the HT-1080-IDH1KD cell line; HT-1080 IDH1 knockdown viability, ATP luminescence, 48 h; Potency, µM (titrated, usually from 46.1 µM), without a hit: at the top dose activity, negative = toxicity, actives largely listed as cytotoxic; 360,000 compounds, 2% hits; AID 686971, 2013;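 also: potency is read from the fitted curve at half-maximal effect; 0% = DMSO wells and -100% = cell-free medium wells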
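% activity derives from luminescence (CellTiter-Glo), normalised to DMSO and no-cell wells. HT-1080-IDH1KD cells, 750/well, had 48 h compound exposure at 37 °C.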
HT1080NT lethal: qHTS for induction of synthetic lethality in tumor cells producing 2HG: qHTS for the HT-1080-NT fibrosarcoma cell line. HT-1080-NT fibrosarcoma viability, CellTiter-Glo ATP luminescence, 48 h. Potency, µM (highest dose often 46.1 µM), without a hit: at the highest dose activity, negative = less viability, most hits filed as cytotoxic. 360,000 compounds, 1.6% hits. AID 686970, 2013;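 also: NT is the 2HG producing partner of a matched IDH1 knockdown line; potency is read from the fitted curve at half-maximal effect; 0% = DMSO-treated cells and -100% = media-only wells without cells; nearly all actives have a fitted effect of over 55% in size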
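Read-out is CellTiter-Glo luminescence after 10 minutes at room temperature, following 48 hours' compound treatment of HT-1080-NT cells (750 cells/well, RPMI, 5% FBS, 37 degrees C).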
DT40 TDP1 CPT: qHTS for Inhibitors of human tyrosyl-DNA phosphodiesterase 1 (TDP1): qHTS in cells in presence of CPT | chicken DT40 Tdp1-/-;hTDP1 cells + 20 nM CPT, ATP luminescence, 48 h | Potency, µM (titrated, usually from 46.2 µM), inactives show at the top dose activity change, negative = growth inhibition, actives largely listed as inhibitors | 420,000 compounds, 12% hits | AID 686979, 2013; also: potency is read from the fitted curve at half-maximal effect; nearly all actives have a fitted effect of over 55% in size
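Cell growth measured by CellTiter-Glo luminescence after a minimum 48 h, 37 C compound exposure with 20 nM CPT in Tdp1-knockout DT40 cells stably expressing hTDP1, seeded 400/well; qHTS titration format.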
An asterisk follows results filed as active; ? = inconclusive; . = no result shown; [ ] = remark or other dose. Unless noted, calls follow the shape of the dose curve; as a rule, active = well fitted curve in the direction sought with a large enough effect; inconclusive = small, poorly fitted or top-dose-only effect, or another doubt; inactive = no such curve, though single readings can be large; an effect the other way counts as inactive or inconclusive. Unless noted, % is scaled to controls: 0 for no effect and ±100 for the full control effect.

SMILES	DT40 TDP1 no CPT	IL-1B inflam inh	HT1080 IDH1KD tx	HT1080NT lethal	DT40 TDP1 CPT
COc1ccccc1NC(=O)CSc1ccc(-c2ccc(-n3ccnc3)cc2)nn1	13µM*	-12	-15%	-12%	21µM*
Cc1cccc(-c2noc(-c3ccc(N4CCOCC4)c([N+](=O)[O-])c3)n2)c1	18µM*	.	.	.	?
CCNC(=O)c1cc2c(c(-c3cccc(-c4cccnc4)c3)n1)[C@H](CCO)N(S(C)(=O)=O)C2	4.1µM*	41	2.3µM*	?	4.6µM*
CCCCNc1c(-c2cccc(-c3ccc(OC)cc3)c2)nc2ccc(C)cn12	18µM*	-100*	?	?	23µM*
CN1/C(=C\C(=O)Nc2cccnc2)c2ccccc2CC1(C)C	10µM*	6	10%	1%	18µM*
COc1ccc(C(=O)n2nc(N)c3cc4ccc(C)cc4nc32)cc1OC	-18%	.	.	.	15%
CCCS(=O)(=O)N1CCN(S(=O)(=O)c2ccccc2[N+](=O)[O-])CC1	-1%	-1	22%	12%	0%
CC(C(=O)OCC(=O)Nc1cccc(S(=O)(=O)N(C)C)c1)N1C(=O)c2ccccc2C1=O (stereo not drawn)	-10%	12	10%	19%	-28%
CCOCCCN(C)C1CCN(C(=O)c2oc3ccccc3c2NC(=O)c2cccc([N+](=O)[O-])c2)CC1	-26%	-18	-1%	-10%	?
CCOC(=O)c1oc2ccccc2c1COC(=O)CNC(=O)c1ccco1	-2%	19	-1%	3%	0%
CSc1ccc(Cl)c(C(=O)NCc2ccco2)c1	?	-15	7%	10%	16µM*
CC1(C)N=C(N)N=C(N)N1c1ccc(OCC(=O)N2CCOCC2)c(Cl)c1	0.37µM*	2	0.13µM*	0.52µM*	0.41µM*
Cc1cccn2c(=O)c(/C=C(\C#N)c3nc4ccccc4[nH]3)c(Oc3ccc(C(C)(C)C)cc3)nc12	-14%	.	.	.	5%
CN1CCN(C(=O)c2cc3c(c(-c4cccc(-c5cccnc5)c4)n2)[C@H](CCO)N(C(=O)CC2CC2)C3)CC1	-9%	21	11%	16%	0%
CC(Sc1ccc(S(=O)(=O)N2CCCCCC2)cn1)C(N)=O (stereo not drawn)	-20%	18	-1%	-8%	-14%
COc1ccc(NC(=O)Nc2cccc(C(F)(F)F)c2)cn1	21µM*	?	?	?	?
COc1ccc(N(C)S(=O)(=O)c2cccc(C(=O)Nc3ccc(N4CCOCC4)cc3)c2)cc1	23µM*	-13	-27%	-8%	18µM*
COc1ccc(/C=C(/C(=O)NCc2ccccc2)c2ccccc2)cc1	21µM*	-8	1%	0%	?
CC(=O)N(C(C)=O)S(=O)(=O)c1ccc(N=NN2CCCCC2)cc1	-12%	3	17%	12%	10%
COc1ccc(CCNC(=S)c2ccccc2)cc1OC	?	?	-6%	-3%	21µM*
COc1cccc(-c2nc(CSCC(=O)NCCc3ccc(Cl)cc3)c(C)o2)c1	?	.	.	.	9.2µM*
CCc1ccc(C2CC(c3ccc(Cl)cc3)=NNC2=O)cc1 (stereo not drawn)	?	-52*	-1%	6%	?
Cc1nn(Cc2ccccc2Cl)c(C)c1NC(=O)c1noc(C(C)C)c1[N+](=O)[O-]	0%	4	-3%	-6%	-7%
O=C1CSC(c2cccc([N+](=O)[O-])c2)N1c1c(F)cccc1F (stereo not drawn)	?	19	-15%	1%	-18%
Cc1cccc(OCc2ccc(C(=O)N3CCOCC3)o2)c1	-26%	-2	-9%	-1%	-2%
SMILES	DT40 TDP1 no CPT	IL-1B inflam inh	HT1080 IDH1KD tx	HT1080NT lethal	DT40 TDP1 CPT
COc1ccc(S(=O)(=O)NC(=O)C2(C)CCN2C(=O)C2(c3ccccc3)CCCC2)cc1 (stereo not drawn)	?	41	-12%	1%	?
Cc1ccccc1NC1=C(Cl)C(=O)OC1OC(=O)c1ccccc1C (stereo not drawn)	?	-83*	?	-18%	?
CCOc1ccc(CNCCc2ccc(S(N)(=O)=O)cc2)cc1	?	-9	17%	7%	?
COc1ccc(/C=C(\NC(=O)c2ccc(C)cc2)C(=O)NCCCN2CCOCC2)cc1OC	1%	6	1%	9%	13%
O=C(COc1ccc(Cl)cc1)Nc1cc2c3c(c1)CC(=O)N3CCC2	21µM*	15	-1%	-4%	21µM*
CCOC(=O)c1ccc(NC(=O)c2c(NC(=O)CCC(=O)O)sc3c2CCCCC3)cc1	29µM*	-17	11%	6%	0%
COc1ccc(NC(=O)CN2CCN(Cc3ccc(F)cc3)S2(=O)=O)cc1Cl	21µM*	.	.	.	?
COc1ccc(-c2nc(C#N)c(N3CCc4ccccc4C3)o2)cc1OC	13µM*	-52*	-10%	?	29µM*
O=C1CCN(Cc2ccccc2)C=C1c1ccc(C(F)(F)F)cc1	?	16	-16%	-3%	?
COc1cc(C(=O)NCCNc2nc3ccc(C)cc3cc2C#N)cc(OC)c1OC	?	?	-15%	-2%	-14%
COc1ccc(Cl)cc1S(=O)(=O)N1CCC(C(=O)NC2CCCC2)CC1	4%	8	-5%	0%	-11%
NC(CCc1ccccc1)c1csc(Nc2nccc(C(F)(F)F)n2)n1 (stereo not drawn)	?	-18	?	16µM*	?
O=S1(=O)C[C@H](N2CCC[C@@H]2CO)[C@@H](COCc2ccccc2)N1	12%	7	27%	?	0%
O=C(O)c1cc(N2N=C(C(F)(F)F)/C(=C/C=C/c3ccco3)C2=O)ccc1Cl	18µM*	16	-1%	-4%	?
CCn1cc(C(=O)OCC(=O)c2cc(C)n(-c3ccc(OC(F)F)cc3)c2C)c(=O)c2ccc(C)nc21	13µM*	-11	12%	-8%	?
Cc1ccc(S(=O)(=O)NCCC(=O)Nc2nccs2)cc1	-14%	-64*	-27%	-5%	13%
Cc1onc(-c2ccccc2Cl)c1C(=O)OCC(=O)c1c(N)n(C)c(=O)n(C)c1=O	7.3µM*	-21	-10%	-6%	7.3µM*
O=C(NNS(=O)(=O)c1ccc(F)cc1F)C1Cc2c(ccc3ccccc23)O1 (stereo not drawn)	18µM*	39	-1%	-1%	18µM*
N#CC(C(=O)NCc1ccccc1)c1nc2ccccc2nc1N1CCCC1 (stereo not drawn)	?	9	-9%	-1%	?
COc1ccc(CCNC(=O)c2ccc(Cn3c(SCC(=O)NCCC(C)C)nc4cc5c(cc4c3=O)OCO5)cc2)cc1OC	-17%	.	.	.	0%
Cc1ccc(CNC(=O)CN2Cc3ccccc3C2=O)cc1	-13%	.	.	.	2%
COc1ccc(/C=C(\C#N)C(=O)NCCc2ccccc2)cc1OCc1ccccc1	16µM*	-25	?	-24%	?
CO/N=C1\CCCc2c(C(=O)NN)sc(SC)c21	?	36	16µM*	16µM*	?
COc1ccc(-c2cc(C(F)(F)F)nc(SCC(=O)N(C)Cc3ccccc3)n2)cc1	?	.	.	.	23µM*
Cc1cc(=O)oc2c(N)nccc12	?	-105*	-16%	-25%	?
